The source of these data is PubChem BioAssay (Tox21).

Values joined by “and” are separate entries in the source; they are usually repeats but may differ in a detail not shown here. Equal values may be shown once. Results filed as inconclusive are left out. Some structures have more than one record in an assay (separate samples or runs), and their calls can disagree. Active and inactive are the calls of the source. Unless noted, calls follow the shape of the full dose curve.

The nature of assay [1]: Nuclear factor erythroid 2-related factor 2/antioxidant responsive element (Nrf2/ARE) small molecule agonists: qHTS cell viability counter screen in human keratinocytes (AID 1919968; active = well fitted curve in the direction sought with a large enough effect in the repeat runs; an effect the other way counts as inactive or inconclusive; also: nearly all actives have a fitted effect of over 55% in size; also: potency is read from the fitted curve at half-maximal effect). The method in brief:
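CellTiter-Fluor fluorescence, read 1 h after reagent, gave viability in the same wells as the ARE-luciferase assay. KeratinoSens cells (1,500/well) had 23 h compound exposure at 37 C/5% CO2 following 5 h plating.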

The nature of assay [2]: Nuclear factor erythroid 2-related factor 2/antioxidant responsive element (Nrf2/ARE) small molecule agonists: luciferase reporter gene qHTS assay in human keratinocytes (AID 1919969; also: nearly all actives have a fitted effect of over 35% in size). (In general: A reporter such as luciferase makes a cellular process visible.)
For assay [3], the target named is Gonadotropin-releasing hormone receptor (Homo sapiens) (UniProt P30968). Briefly: Human gonadotropin-releasing hormone receptor (GnRHR) small molecule agonists, calcium flux assay in GnRHR-HEK293 cells (AID 1920063). Also: nearly all actives have a fitted effect of over 35% in size. The method in brief: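 Agonist mode: compounds at 15 concentrations, in triplicate, went onto calcium dye-loaded GnRHR-HEK293 cells. Intracellular calcium was then followed as 480/540 nm fluorescence at 1 s intervals over 3 min.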

Assay [4] addresses KiSS-1 receptor (Homo sapiens) (UniProt Q969F8). Briefly: Human kisspeptin (KISS1R) small molecule agonists, calcium flux assay in KISS1R-HEK293 cells (AID 1920064; active = well fitted curve in the direction sought with a large enough effect in the repeat runs; an effect the other way counts as inactive or inconclusive). In outline:
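Agonist mode: intracellular calcium rise tracked at 1 s intervals over 3 min (480/540 nm) immediately after compound addition to dye-loaded KISS1R-HEK293 stable cells. Each compound tested at 15 concentrations in triplicate.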
(In general: A change in cytosolic calcium serves as a functional read-out for many receptors and channels.)

A short description of assay [5]: G protein-coupled receptor (GPCR) small molecule agonists, calcium flux assay: HEK293 wild type cell line counter screen (AID 1920065). The method in brief:
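Calcium flux counter screen: compound added in agonist mode at 15 concentrations in triplicate to dye-loaded parental HEK293 cells. Fluorescence (480/540) read kinetically for 3 min; ATP served as positive control.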

Assay [6] can be described thus: p53 small molecule agonists, cell-based qHTS assay with rat liver microsomes (AID 1963578). In outline:
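Quantitative HTS of the Tox21 10K library: p53RE-bla cells, rat liver microsomes plus NADPH at 0.5 mg/mL final each, 16 h at 37 C, beta-lactamase fluorescence detection.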
(Quantitative high-throughput screening tests each substance at several concentrations.)

A short description of assay [7]: p53 small molecule agonists, cell-based qHTS assay with human liver microsomes: qHTS cell viability counter screen (AID 1963579). Also: nearly all actives have a fitted effect of over 45% in size. The method in brief:
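Viability of p53RE-bla cells is measured as CellTiter-Glo luminescence following a 16 h, 37 C incubation with compound, liver microsomes from human donors and NADPH.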

The nature of assay [8]: p53 small molecule agonists, cell-based qHTS assay with rat liver microsomes: qHTS cell viability counter screen (AID 1963580). Also: nearly all actives have a fitted effect of over 45% in size. The method in brief: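 Rat liver microsome (0.5 mg/mL final) and NADPH (0.5 mg/mL final) co-incubation with compounds for 16 h at 37 C on HCT-116 p53RE-bla cells; cytotoxicity taken from intracellular ATP luminescence.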
A short description of assay [9]: p53 small molecule agonists, cell-based qHTS assay: qHTS cell viability counter screen (AID 1963581). Also: nearly all actives have a fitted effect of over 45% in size. In outline:
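Counter screen read by CellTiter-Glo luminescence (ATP content, 30 min at room temperature), run in the same wells as the beta-lactamase reporter read. HCT-116 p53RE-bla cells saw compounds for 16 h at 37 C.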

The nature of assay [10]: p53 small molecule agonists, cell-based qHTS assay (AID 1963582; active = well fitted activation curve with a large enough effect in the signal ratio in the repeat runs, not every such curve was filed as active; the % refers to the signal ratio). In outline:
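Read-out is beta-lactamase FRET fluorescence after 2 h at room temperature with LiveBLAzer B/G substrate. p53 response element-bla cells were treated 16 h at 37 C with compounds in DMSO, added 5 h after seeding.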

For assay [11], the target named is 5-hydroxytryptamine receptor 2A (Homo sapiens) (UniProt P28223). Briefly: 5-hydroxytryptamine receptor 2A (HTR2A) small molecule agonists, cell-based qHTS assay (AID 1963587). Also: nearly all actives have a fitted effect of over 30% in size. In outline:
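Kinetic calcium-flux fluorescence (2 min, 1 sec intervals) after compound addition in agonist mode. HTR2A-CHO cells were cultured 18 h, then dye-loaded 1 h at 37 C.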

The target of assay [12] is Muscarinic acetylcholine receptor M1 (Homo sapiens) (UniProt P11229). Briefly: Cholinergic receptor muscarinic 1 (CHRM1) small molecule agonists, cell-based qHTS assay (AID 1963589). Also: nearly all actives have a fitted effect of over 35% in size. In outline:
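Agonist-mode calcium-flux screen: compounds at 15 concentrations, three independent runs, were pin-transferred onto dye-loaded human CHRM1-CHO cells. Fluorescence was then recorded kinetically every second over minutes.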

A short description of assay [13]: cAMP Responsive Elements (CRE) small molecule agonists, cell-based qHTS assay (AID 1963590). In outline: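 Agonist mode: compound added to CRE-bla HEK 293T cells (2,000/well, 18 h after plating) for 3 h at 37 C/5% CO2. Reporter activity detected via FRET beta-lactamase substrate, 2 h room-temperature loading.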
The nature of assay [14]: cAMP Responsive Elements (CRE) small molecule antagonists, cell-based qHTS assay (AID 1963591; active = well fitted inhibition curve with a large enough effect in the signal ratio in the repeat runs, not every such curve was filed as active; the % refers to the signal ratio). In outline:
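Antagonist mode: compounds are added alongside the adenylyl cyclase activator NKH477 (0.25 uM final) to CRE-bla HEK293T cells for 3 h. LiveBLAzer FRET substrate, 2 h at room temperature, reports bla expression.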

In assay [15] the target is Beta-2 adrenergic receptor (Homo sapiens) (UniProt P07550). Briefly: Adrenergic beta2 receptor (ADRB2) small molecule agonists, cell-based qHTS assay (AID 1963593).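 Also: CHO cells stably overexpressing human ADRB2.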 The method in brief:
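CHO cells stably over-expressing ADRB2 were plated overnight at 37C, then dosed with compounds plus a stimulation mix containing 100uM IBMX and 25uM Ro-20-1724 for 0.5hr at room temperature. cAMP was measured by HTRF competition, 1hr.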

For assay [16], the target named is D(2) dopamine receptor (Homo sapiens) (UniProt P14416). Briefly: Dopamine D2 receptor (DRD2) small molecule agonists, cell-based qHTS assay (AID 1963594). Also: nearly all actives have a fitted effect of over 35% in size. In outline:
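cAMP accumulation in DRD2-HEK293 cells measured by HTRF after 1 h detection; compounds added 10 min before NKH477 (200nM […]) forskolin-analogue stimulation, 30 min at room temperature, with Ro20-1724 present at 0.1 mM final.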

Assay [17] concerns the target 5-hydroxytryptamine receptor 2A (Homo sapiens) (UniProt P28223). Briefly: 5-hydroxytryptamine receptor 2A (HTR2A) small molecule antagonists, cell-based qHTS assay (AID 1963586). Also: nearly all actives have a fitted effect of over 45% in size. The method in brief: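 CHO cells stably expressing human HTR2A were plated for 18 h at 37 C, then loaded with calcium dye for 1 h. Compounds were preincubated 5 min at room temperature before DOI (4 nM solution) was added. Kinetic fluorescence was read for 3 min.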

Assay [18] addresses Muscarinic acetylcholine receptor M1 (Homo sapiens) (UniProt P11229). Briefly: Cholinergic receptor muscarinic 1 (CHRM1) small molecule antagonists, cell-based qHTS assay (AID 1963588). Also: nearly all actives have a fitted effect of over 40% in size. In outline:
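Compounds were tested at 15 concentrations in three independent runs. Dye-loaded CHRM1-CHO cells were exposed 5 min at room temperature before stimulation by acetylcholine added at 50nM. Intracellular calcium was read kinetically on FDSS for 3 min.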

The target in assay [19] is Beta-2 adrenergic receptor (Homo sapiens) (UniProt P07550). Briefly: Adrenergic beta2 receptor (ADRB2) small molecule antagonists, cell-based qHTS assay (AID 1963592). Also: series mostly up to about 92 µM; nearly all actives have a fitted effect of over 50% in size. In outline:
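Assay format: CHO-ADRB2 cells, 18-20hr seeding at 37C/5% CO2, then compound plus 1nM isoproterenol agonist mix for 0.5hr RT. Homogeneous time-resolved fluorescence cAMP detection after 1hr, expressed as 665/615 nm ratio.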

Assay [20] deals with D(2) dopamine receptor (Homo sapiens) (UniProt P14416). Briefly: Dopamine D2 receptor (DRD2) small molecule antagonists, cell-based qHTS assay (AID 1963595; active = well fitted inhibition curve with a large enough effect in the signal ratio in the repeat runs, with a control signal flat; the % refers to the signal ratio). The method in brief: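 Antagonist mode in DRD2-HEK293 cells: after compound addition with 0.1 mM Ro20-1724, cells received quinpirole (12 nM) and NKH477 (200 nM) for 30 min at room temperature; HTRF cAMP read after 1 h detection.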
D(2) dopamine receptor (Homo sapiens), sequence (P14416 whole entry, looked up): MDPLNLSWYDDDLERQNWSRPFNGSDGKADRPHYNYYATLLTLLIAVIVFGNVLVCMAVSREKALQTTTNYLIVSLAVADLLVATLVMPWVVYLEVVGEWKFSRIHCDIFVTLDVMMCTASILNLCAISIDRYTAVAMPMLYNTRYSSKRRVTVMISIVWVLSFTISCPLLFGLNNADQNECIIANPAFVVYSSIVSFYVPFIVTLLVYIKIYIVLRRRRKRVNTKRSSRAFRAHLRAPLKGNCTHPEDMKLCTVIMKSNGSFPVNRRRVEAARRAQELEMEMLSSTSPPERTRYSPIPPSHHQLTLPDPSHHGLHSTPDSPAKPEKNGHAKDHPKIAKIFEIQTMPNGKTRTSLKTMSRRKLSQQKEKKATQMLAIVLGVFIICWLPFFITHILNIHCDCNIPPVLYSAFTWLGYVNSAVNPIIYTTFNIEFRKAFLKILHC

Beta-2 adrenergic receptor (Homo sapiens), sequence (P07550 whole entry, looked up): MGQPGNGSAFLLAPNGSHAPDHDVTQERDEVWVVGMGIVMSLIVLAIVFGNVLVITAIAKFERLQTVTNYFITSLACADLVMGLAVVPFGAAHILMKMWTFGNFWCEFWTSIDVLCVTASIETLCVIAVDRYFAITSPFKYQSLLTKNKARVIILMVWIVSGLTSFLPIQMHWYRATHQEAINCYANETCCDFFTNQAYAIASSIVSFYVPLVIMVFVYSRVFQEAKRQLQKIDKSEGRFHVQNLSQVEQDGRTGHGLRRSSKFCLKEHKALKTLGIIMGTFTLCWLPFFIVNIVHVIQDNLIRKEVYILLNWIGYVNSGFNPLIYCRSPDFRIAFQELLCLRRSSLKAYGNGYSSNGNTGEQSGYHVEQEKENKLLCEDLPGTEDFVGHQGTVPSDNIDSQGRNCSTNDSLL
KiSS-1 receptor (Homo sapiens), sequence (Q969F8 whole entry, looked up): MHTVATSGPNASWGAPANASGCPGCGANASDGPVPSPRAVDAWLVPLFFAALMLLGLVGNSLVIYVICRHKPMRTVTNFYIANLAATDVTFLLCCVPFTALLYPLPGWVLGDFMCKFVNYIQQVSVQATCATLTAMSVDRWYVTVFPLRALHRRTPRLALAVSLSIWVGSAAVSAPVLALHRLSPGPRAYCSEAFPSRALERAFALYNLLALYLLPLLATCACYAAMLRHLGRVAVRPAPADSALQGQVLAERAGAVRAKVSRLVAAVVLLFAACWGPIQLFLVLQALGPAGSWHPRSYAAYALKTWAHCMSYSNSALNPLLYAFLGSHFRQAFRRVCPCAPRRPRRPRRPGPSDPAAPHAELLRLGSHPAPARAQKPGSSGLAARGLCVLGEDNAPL
Gonadotropin-releasing hormone receptor (Homo sapiens), sequence (P30968 whole entry, looked up): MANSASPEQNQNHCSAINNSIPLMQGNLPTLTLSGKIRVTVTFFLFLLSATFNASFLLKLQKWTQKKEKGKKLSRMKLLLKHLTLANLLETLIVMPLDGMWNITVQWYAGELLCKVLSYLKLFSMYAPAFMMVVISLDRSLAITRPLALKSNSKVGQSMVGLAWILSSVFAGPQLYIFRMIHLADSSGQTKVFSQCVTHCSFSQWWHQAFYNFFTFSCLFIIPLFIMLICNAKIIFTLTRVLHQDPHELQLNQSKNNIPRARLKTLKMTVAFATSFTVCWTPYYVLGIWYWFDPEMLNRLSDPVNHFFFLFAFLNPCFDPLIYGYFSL
Muscarinic acetylcholine receptor M1 (Homo sapiens), sequence (P11229 whole entry, looked up): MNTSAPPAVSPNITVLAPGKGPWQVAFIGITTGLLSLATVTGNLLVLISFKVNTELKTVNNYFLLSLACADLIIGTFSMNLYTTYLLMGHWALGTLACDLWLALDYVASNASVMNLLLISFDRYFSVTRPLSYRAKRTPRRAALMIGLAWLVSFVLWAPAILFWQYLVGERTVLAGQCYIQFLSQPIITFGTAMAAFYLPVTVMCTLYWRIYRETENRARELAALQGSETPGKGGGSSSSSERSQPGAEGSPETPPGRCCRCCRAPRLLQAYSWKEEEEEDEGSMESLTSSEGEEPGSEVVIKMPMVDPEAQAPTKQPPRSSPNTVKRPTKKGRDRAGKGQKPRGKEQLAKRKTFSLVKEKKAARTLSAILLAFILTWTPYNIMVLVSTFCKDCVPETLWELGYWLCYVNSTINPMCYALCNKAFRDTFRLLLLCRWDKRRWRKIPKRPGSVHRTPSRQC
5-hydroxytryptamine receptor 2A (Homo sapiens), sequence (P28223 whole entry, looked up): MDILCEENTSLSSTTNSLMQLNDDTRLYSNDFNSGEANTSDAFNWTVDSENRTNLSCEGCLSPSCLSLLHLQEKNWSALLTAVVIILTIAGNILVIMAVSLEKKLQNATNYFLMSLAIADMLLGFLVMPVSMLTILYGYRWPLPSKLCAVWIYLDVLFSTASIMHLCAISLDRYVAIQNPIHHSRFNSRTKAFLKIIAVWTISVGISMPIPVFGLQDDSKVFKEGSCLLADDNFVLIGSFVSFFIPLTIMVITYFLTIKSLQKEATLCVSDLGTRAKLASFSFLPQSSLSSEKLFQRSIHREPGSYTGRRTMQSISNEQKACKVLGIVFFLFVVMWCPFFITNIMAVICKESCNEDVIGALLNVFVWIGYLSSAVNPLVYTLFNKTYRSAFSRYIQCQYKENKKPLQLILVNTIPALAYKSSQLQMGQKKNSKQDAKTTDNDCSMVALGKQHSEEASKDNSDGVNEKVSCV

Regarding `O=C(O)Cc1ccc(CCNS(=O)(=O)c2ccc(Cl)cc2)cc1`, the Potency entry in [1], in assay [2], in assay [3], in assay [4], in [5] and in assay [6] was “inactive” in each case. Moreover, the Potency entry in assay [7], in assay [8], in [9], in [10], in assay [11] and in assay [12] was “inactive” each time. Moreover, the Potency result in assay [13], in assay [14], in assay [15] and in assay [16] was “inactive” throughout.
Consider `OCC(CO)(CBr)CBr`, for which the Potency result in [1], in [2], in [3], in assay [4], in assay [5] and in assay [7] was “inactive” each time. Also, the Potency result in assay [8], in assay [9], in [17], in assay [11], in assay [18] and in assay [12] was “inactive” throughout. The Potency result in [13], in assay [14], in [19], in [16] and in [20] was “inactive” each time.
As for `CCCCC(CC)COCC1CO1` (centres undefined), the Potency result in [1], in [2], in assay [3], in assay [4], in [5] and in [7] was “inactive” throughout. Further, the Potency entry in [8], in [9], in assay [17], in assay [11], in assay [18] and in assay [12] was “inactive” each time. In addition, the Potency result in assay [13], in assay [14], in [19], in assay [15], in [16] and in assay [20] was “inactive” each time.
`Nc1c(S(=O)(=O)O)cc(Br)c2c1C(=O)c1ccccc1C2=O`: the Potency result in assay [1] is “inactive and 30.6 µM (active)”. Moreover, the Potency entry in assay [2], in assay [3], in assay [4], in assay [5], in assay [7] and in [8] was “inactive” in each case. In addition, the Potency result in assay [9], in [17], in [11], in assay [18], in assay [12] and in assay [13] was “inactive” in each case. The Potency entry in assay [14], in assay [19], in assay [16] and in assay [20] was “inactive” in each case.
`C[Si](C)O[Si](C)(C)O[Si](C)(C)O[Si](C)C`: the Potency result in [1], in assay [2], in assay [3], in assay [4], in assay [5] and in assay [6] was “inactive” throughout. Also, the Potency result in [8], in assay [9], in [10], in assay [17], in assay [11] and in [12] was “inactive” each time. For the same compound, the Potency result in [13], in assay [14], in assay [19], in assay [16] and in assay [20] was “inactive” in each case.
In the case of `O=C1CC2(CCCC2)CC(=O)N1CCCCN1CCN(c2ncccn2)CC1`, the Potency result in assay [1], in [2], in [3], in [4], in assay [5] and in assay [7] was “inactive” in each case. Moreover, the Potency result in [8], in assay [9], in assay [13], in assay [14], in assay [19] and in assay [16] was “inactive” each time.
Consider `CC(=O)OCc1ccco1`, for which the Potency entry in assay [1], in assay [2], in assay [3], in assay [4], in [5] and in assay [7] was “inactive” each time. The Potency entry in assay [8], in [9], in assay [17], in [11], in [18] and in assay [12] was “inactive” in each case. The Potency entry in assay [13], in assay [14], in [19], in [16] and in [20] was “inactive” throughout.
